# Source: PubChem BioAssay AID999 (SRMLSC, 2007)
# Values without a mark were called inactive.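 Rule for the calls: active = viability at or below 21.59%, 3 SD under the median of tested compounds; inactive = the rest.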
# Assay: growth suppression of PTEN-null HCT116 cells, cell-based, validation, diverse DP compound set (AID 999);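 note: 100% = median luminescence of untreated cell control wells and 0% = no signal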
# Conditions: CellTiter-Glo, 60 h, at 10 µM, hits give low values
row,SMILES,viability [%]
1,O=C1OC2(c3ccc(O)cc3Oc3cc(O)ccc32)c2ccccc21,96
2,CC(=O)[C@H]1[C@H](C#N)CC2C3CC=C4C[C@@H](O)CCC4(C)C3CCC21C (stereo partly drawn),94.8
3,CC[N+](CC)(CC)CC(=O)Nc1c(C)cccc1C,105
4,C=C1CC[C@H](O)C/C1=C/C=C1\CCC[C@]2(C)[C@@H]([C@H](C)CCCC(C)C)CC[C@@H]12,92.4
5,Cc1ccc(Cl)c(Nc2ccccc2C(=O)O)c1Cl,98.1
6,CN1C2CCC1CC(OC(=O)C(CO)c1ccccc1)C2 (stereo not drawn),94.2
7,COc1ccc2cc1Oc1ccc(cc1)C[C@H]1c3c(cc4c(c3Oc3cc5c(cc3OC)CCN(C)[C@@H]5C2)OCO4)CCN1C,37.8
8,CN(C)c1ccc(/C=C2\C(=O)Nc3ccccc32)cc1,86.2
9,COc1cccc2c1C(=O)c1c(O)c3c(c(O)c1C2=O)C[C@@](O)(C(=O)CO)C[C@@H]3OC1C[C@@H](N)[C@H](O)[C@H](C)O1 (stereo partly drawn),27.7
10,COc1cc([C@@H]2c3cc4c(cc3[C@H](O)[C@H]3COC(=O)[C@H]23)OCO4)cc(OC)c1OC,24.6
11,CN1CCN(C2Cc3ccccc3Sc3ccc(S)cc32)CC1 (stereo not drawn),50.3
12,CC1(C)OC2CC(=O)OCC23C1CC(=O)C1(C)C3CC[C@@]2(C)[C@H](c3ccoc3)OC(=O)C3OC312 (stereo partly drawn),97.3
13,COc1ccc2c(c1)c(CC(=O)O)c(C)n2C(=O)c1ccc(Cl)cc1,105
